In PubChem BioAssay AID2111 (National Center for Advancing Translational Sciences (NCATS), 2009):
Several values for one entry are separate records, joined by “and”; a condition that tells them apart may be missing. Equal values may be shown once. Activity calls are given as the source filed them. The call rests on the fitted dose curve; in most records, active means well fitted curve in either direction with a large enough effect; inconclusive means small, poorly fitted or top-dose-only effect; inactive means no such curve, though single readings can be large or run the other way.

Molecular target: Lysosomal alpha-glucosidase (Homo sapiens) (UniProt P10253)
Assay: Confirmation of Inhibitors and Activators of Human alpha-Glucosidase From Spleen Homogenate Using an Alternate Red Fluorescent Susbtrate
Details: resorufin-glucoside fluorescence; series mostly up to 62.8 µM
Excerpt: NIH Chemical Genomics Center [NCGC] NIH Molecular Libraries Probe Production centers Network [MLPCN] MLPCN Grant: 1R03MH084841-01 Assay Submitter (PI): Wei Zheng NCGC Assay Overview: Alpha-glucosidase is responsible for hydrolysis of terminal, non-reducing 1,4-linked alpha-D-glucose residues with release of alpha-D-glucose. It is a lysosomal hydrolase that is required for the degradation of a small percentage (1-3%) of cellular glycogen in human. Deficiency of this enzyme results in glycogen-storage disease type II (GSDII), also referred to as Pompe disease, an autosomal recessive disorder. Structurally normal glycogen is accumulated in lysosomes and cytoplasm in affected patients, primarily in muscle tissues. Excessive glycogen storage within lysosomes may interrupt normal functioning of other organelles and leads to cellular injury. In turn, this leads to enlargement and dysfunction of the entire organ involved (eg, cardiomyopathy and muscle weakness). It has reported that the improper folding and trafficking of alpha-glucosidase resultinged from the genetic mutations may account for a significant number of Pomrope patients. […] We optimized this alpha-glucosidase assay in 1536-well plate format for identifying the novel small molecule inhibitors with the structures other than the sugar analogs in order to develop the new pharmacological chaperones. In particular, this assay is directed towards discovering compounds active in a more natural setting, tissue homogenate, that may have been missed by screens of the purified enzyme under more stringent conditions. This assay attempted to confirm hits from the primary screening using an alternate fluor than the primary screen used.
NCGC Assay Protocol Summary: This is a fluorogenic enzyme assay with Resorufin-alpha-D-glucopyranoside as the substrate and human spleen homogenate containing alpha-glucosidase as the enzyme preparation. Upon hydrolysis of this fluorogenic substrate, the resulting product, resorufin (which excites at 573 nm and emits at 610 nm) can be detected by a fluorescence plate reader. Data were normalized to the controls for basal activity (without enzyme) and 100% activity (with enzyme). The AC50 values were determined from concentration-response data modeled with the standard Hill equation. Assay buffer: 50 mM citric acid (titrated with potassium phosphate to pH 5.0), 0.01% Tween-20 (pH 5.0 is an optimal condition for this enzyme assay) 1536-well assay protocol for the alpha-glucosidase from human spleen homogenate: (1) Add 2 ul/well spleen homogenate (1 ug) (2) Add 23 nL compounds in DMSO solution. The final titration was 0.5 nM to 58 uM. (3) Add 2 ul of substrate (1 mM final) (4) Incubate at 37 C for 40 min (5) Add 2 ul stop solution (1M NaOH and 1M Glycine mixture, pH 10) (6) Detect the assay plate in a ViewLux plate reader (PerkinElmer) with […]. Keywords: Alpha-glucosidase, Pompe Disease, pharmacological chaperone, chaperone therapy, high throughput screening, alpha-glucosidase inhibitor, MLSMR, MLSCN, NIH Roadmap, qHTS and NCGC

**Q.** For `O=C1Cc2cc(S(=O)(=O)N3CCN(c4cccc(C(F)(F)F)c4)CC3)ccc2N1`, which Potency is on record?
**A.** 8.41 µM [inhibitor] (active)

**Q.** `O=c1[nH]cc(CCc2ccccc2)c2ncncc12` was tested. Which Potency did it give?
**A.** inactive

**Q.** Which Potency does the source give for `CCCN1CNc2c(c(=O)[nH]c(=S)n2CCc2cccc(OC)c2OC)C1` here?
**A.** 15.8 µM (active)

**Q.** Which Potency does the source give for `c1csc(-c2nc(NCC3CCCO3)c3ccccc3n2)c1` (stereo not given) here?
**A.** inactive

**Q.** For `CC(=O)N1CCN(c2ccc(NS(=O)(=O)c3ccc4c(c3)CC(=O)N4)cc2)CC1`, which Potency is on record?
**A.** inactive

**Q.** With `O=C1Cc2cc(S(=O)(=O)N3CCN(c4ccc([N+](=O)[O-])cc4)CC3)ccc2N1` as the molecule, how does the Potency read?
**A.** 5.8 µM [inhibitor] (active)

**Q.** How did the Potency turn out when `CCCN1CNc2c(c(=O)[nH]c(=S)n2CCC)C1` was run?
**A.** inactive

**Q.** Which Potency does the source give for `CC(=O)c1ccc(N2CCN(S(=O)(=O)c3ccc4c(c3)C(Cl)(Cl)C(=O)N4)CC2)cc1` here?
**A.** 20.6 µM [inhibitor] (active) and 32.6 µM [inhibitor] (active)

**Q.** How did the Potency turn out when `CCCN1CNc2c(c(=O)[nH]c(=S)n2CCc2ccccc2C)C1` was run?
**A.** 12.6 µM (active)

**Q.** With `COc1ccc(N2CCN(S(=O)(=O)c3ccc4c(c3)CC(=O)N4)CC2)cc1` as the molecule, how does the Potency read?
**A.** 6.68 µM [inhibitor] (active)

**Q.** Which Potency does the source give for `CCCN1CNc2c(c(=O)[nH]c(=S)n2CCc2c(C)cccc2C)C1` here?
**A.** 2.82 µM (active)

**Q.** How did the Potency turn out when `CCCN1CNc2c(c(=O)[nH]c(=S)n2CCc2ccccc2OC)C1` was run?
**A.** 14.1 µM (active)

**Q.** How did the Potency turn out when `COc1ccc(CCc2c[nH]c(=O)c3cncnc23)cc1OC` was run?
**A.** inactive

**Q.** Which Potency does the source give for `COc1cccc(CCn2c(N)cc(=O)[nH]c2=S)c1OC` here?
**A.** inactive

**Q.** For `COc1ccc(CCn2c3c(c(=O)[nH]c2=S)CN(C(C)C)CN3)cc1OC`, which Potency is on record?
**A.** 12.6 µM (active)

**Q.** With `CCCN1CNc2c(c(=O)[nH]c(=S)n2CCc2ccc(Cl)cc2Cl)C1` as the molecule, how does the Potency read?
**A.** 7.94 µM (active)

**Q.** For `CCCN1CNc2c(c(=O)[nH]c(=S)n2CCc2ccc3c(c2)OCCO3)C1`, which Potency is on record?
**A.** 8.91 µM (active)

**Q.** For `CCCN1CNc2c(c(=O)[nH]c(=S)n2CCC(C)(C)C)C1`, which Potency is on record?
**A.** inactive

**Q.** For `CCCN1CNc2c(c(=O)[nH]c(=S)n2CCc2ccc(OC)cc2)C1`, which Potency is on record?
**A.** 25.1 µM (active)

**Q.** For `CCCN1CNc2c(c(=O)[nH]c(=S)n2CCc2ccc(OCC)c(OCC)c2)C1`, which Potency is on record?
**A.** 7.94 µM (active)

**Q.** Which Potency does the source give for `O=C1Cc2cc(S(=O)(=O)N3CCN(c4ccc(F)cc4)CC3)ccc2N1` here?
**A.** 59.5 µM [inhibitor] (active)

**Q.** For `CCCN1CNc2c(c(=O)[nH]c(=S)n2CCc2cc(C)ccc2C)C1`, which Potency is on record?
**A.** 8.91 µM (active)

**Q.** For `O=C1Cc2cc(S(=O)(=O)N3CCNCC3)ccc2N1`, which Potency is on record?
**A.** inactive

**Q.** How did the Potency turn out when `O=S(=O)(c1ccc(Cl)cc1)N1CCN(c2nc(Nc3cc(Cl)ccc3O)nc3ccccc23)CC1` was run?
**A.** inactive

**Q.** Which Potency does the source give for `CC(=O)c1ccc(N2CCN(S(=O)(=O)c3cc4c(cc3Cl)NC(=O)C4)CC2)cc1` here?
**A.** 4.61 µM [inhibitor] (active) and 3.66 µM [inhibitor] (active)

**Q.** With `CC(=O)c1ccc(N2CCN(C(=O)c3ccc4c(c3)CCC(=O)N4)CC2)cc1` as the molecule, how does the Potency read?
**A.** inactive

**Q.** For `CCCN1CNc2c(c(=O)[nH]c(=S)n2CCc2cc(Cl)ccc2Cl)C1`, which Potency is on record?
**A.** 10 µM (active)

**Q.** Which Potency does the source give for `O=C1Cc2cc(S(=O)(=O)N3CCN(c4ccc(C(F)(F)F)cc4)CC3)ccc2N1` here?
**A.** inactive

**Q.** With `O=C1Cc2cc(S(=O)(=O)N3CCN(c4ccc(CO)cc4)CC3)ccc2N1` as the molecule, how does the Potency read?
**A.** 13 µM [inhibitor] (active)

**Q.** How did the Potency turn out when `CCCN1CNc2c(c(=O)[nH]c(=S)n2CCc2cc(Cl)cc(Cl)c2)C1` was run?
**A.** 12.6 µM (active)

**Q.** With `COc1ccc(CCn2c3c(c(=O)[nH]c2=S)CN(c2ccccc2)CN3)cc1OC` as the molecule, how does the Potency read?
**A.** 25.1 µM (active)

**Q.** How did the Potency turn out when `CCCN1CNc2c(c(=O)[nH]c(=S)n2CCc2cccs2)C1` was run?
**A.** 31.6 µM (active)

**Q.** With `COc1ccc(CCn2c3c(c(=O)[nH]c2=S)CN(CC(C)C)CN3)cc1OC` as the molecule, how does the Potency read?
**A.** 6.31 µM (active)

**Q.** How did the Potency turn out when `COc1ccc(CCn2c(=S)[nH]c(=O)c3[nH]cnc32)cc1OC` was run?
**A.** inactive

**Q.** `Cc1ccc(S(=O)(=O)N2CCN(C(=O)N(c3ccccc3)c3ccccc3)CC2)cc1` was tested. Which Potency did it give?
**A.** inactive

**Q.** Which Potency does the source give for `CCCN1CNc2c(c(=O)[nH]c(=S)n2CCc2cccc(Cl)c2)C1` here?
**A.** 15.8 µM (active)

**Q.** `CCCN1CNc2c(c(=O)[nH]c(=S)n2Cc2ccc(OC)c(OC)c2)C1` was tested. Which Potency did it give?
**A.** 5.01 µM (active)

**Q.** How did the Potency turn out when `OCCNc1nc(-c2cccs2)nc2ccccc12` was run?
**A.** inactive

**Q.** How did the Potency turn out when `CCCN1CNc2c(c(=O)[nH]c(=S)n2CCc2cccc(OC)c2)C1` was run?
**A.** 10 µM (active)

**Q.** For `O=C1Cc2cc(S(=O)(=O)N3CCN(c4ccc(Br)cc4)CC3)ccc2N1`, which Potency is on record?
**A.** inactive
